# TDP1 inh – qHTS Assay for Inhibitors of Tyrosyl-DNA Phosphodiesterase (TDP1) | Tyrosyl-DNA phosphodiesterase 1 (Homo sapiens), Q9NUW8 | actives 0.28% (n = 350,000) | AID 485290, 2010 | recombinant TDP1, AlphaScreen DNA substrate cleavage | Potency, µM (highest dose often 130 µM), for inactives: at the highest dose activity change, negative = inhibition, most hits filed as inhibitors; further: nearly all actives have a fitted effect of over 40% in size
#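 Compounds were preincubated with Tdp1 (1 nM final) for 15 min at room temperature before substrate (15 nM final) started a 5 min reaction; beads (10 ug/ml final) were then added for 10 min before AlphaScreen detection.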
# FEN1 inhibitor – qHTS Assay for the Inhibitors of Human Flap endonuclease 1 (FEN1); Potency, µM (series often up to 114 µM), without a hit: top-dose activity change, negative = inhibition, usual class: inhibitors; Recombinant FEN1 flap cleavage, fluorescence, 15 min; actives 0.35% (n = 390,000); P39748; further: nearly all actives have a fitted effect of over 65% in size
#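 In this screen, 50 nM flap DNA substrate was added to 10 nM FEN1 pretreated with compound for 15 min at room temperature; cleavage was followed with reads at 0 and 15 min, and Hill fitting gave concentration–response parameters.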
# RECQ1 helicase – qHTS Assay for Inhibitors of RecQ-Like Dna Helicase 1 (RECQ1); ATP-dependent DNA helicase Q1 (Homo sapiens), P46063; RECQ1 DNA unwinding, red fluorescence kinetic read; Potency, µM (doses to about 57.3 µM), for inactives: top-dose activity, negative = inhibition, actives largely listed as inhibitors; actives 0.54% (n = 240,000); AID 2549, 2010;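 further: plate controls were vehicle for no effect and no enzyme for full effect; nearly all actives have a fitted effect of over 30% in size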
#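 50 nM RECQ1T1 preincubated 15 min with compound in Tris pH 8.0 buffer with MgCl2, DTT, Tween-20 and 2.5 ug/ml poly(dI-dC); started with 200 nM TAMRA/BHQ-2 forked duplex and 2 mM ATP. Unwinding read as fluorescence (525/598 nm), two reads 2 h apart.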
# APEX1 inh – qHTS Assay for Inhibitors of the Human Apurinic/apyrimidinic Endonuclease 1 (APE1); DNA repair nuclease/redox regulator APEX1 (Homo sapiens), P27695; recombinant APE1, TAMRA/BHQ-2 abasic DNA cleavage fluorescence; Potency, µM (titrated, usually from 65.8 µM), for inactives: top-dose activity change, negative = inhibition, usual class: inhibitors; actives 0.35% (n = 350,000);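 further: plate controls were vehicle for no effect and reference inhibitor for full effect; nearly all actives have a fitted effect of over 55% in size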
#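 Measures dequenching upon AP-site incision of a 5'-TAMRA/3'-BHQ-2 THF-containing duplex, 50 nM; human APE1 0.75 nM after 15 min room-temperature exposure to compound; kinetic three-point read at one-minute spacing.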
# BLM helicase inh – qHTS Assay for Inhibitors of Bloom's syndrome helicase (BLM). actives 0.2% (n = 350,000). RecQ-like DNA helicase BLM (Homo sapiens), P54132. Potency, µM (titrated, usually from 56.1 µM), inactives show top-dose activity change, negative = inhibition, most hits filed as inhibitors. recombinant BLM DNA unwinding, fluorescence dequenching;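 further: plate controls were vehicle for no effect and no enzyme for full effect; nearly all actives have a fitted effect of over 35% in size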
# * = called active by the depositor; i = inactive; ? = inconclusive; . = no result given; [ ] = remark or other dose. In the library only some 0.92% were active in any assay of this set; here they are far more common. The call rests on the fitted dose curve; in most records, active means well fitted curve in the direction sought with a large enough effect; inconclusive means small, poorly fitted or top-dose-only effect, or another doubt; inactive means no such curve, though single readings can be large; an effect the other way counts as inactive or inconclusive. Unless noted, on the % scale 0 is the no-effect control and ±100 the full control effect; potency means the concentration at half of the fitted maximal effect.
SMILES,TDP1 inh,FEN1 inhibitor,RECQ1 helicase,APEX1 inh,BLM helicase inh
CCc1ccc(S(=O)(=O)/N=C2\C=C(Nc3ccc(C(=O)O)cc3)C(=O)c3ccccc32)cc1,5.0%[0.0935 µM],-31.2%,.,-15.2%,25.1µM*
COc1c(O)c(O)cc2c1oc1c3ccccc3oc(=O)c21,4.5%,.,11.2µM*,28.2µM*,14.1µM*
CCn1c(=NC(=O)c2ccc(S(=O)(=O)N3CCCCC3)cc2)sc2cccc(OC)c21,-0.6%,9.8%,.,.,-0.6%
COc1ccccc1/C=C/c1nc2ccccc2o1,.,-4.6%,.,.,.
COc1ccc(/C=C/c2nccc3ccccc23)cc1OC,.,-19.2%,.,.,.
O=C(NNC(=O)c1ccccc1Cl)c1ccc2c(=O)n3c(nc2c1)CCC3,-2.7%[56.1 µM],16.3%,.,18.4%,.
COc1ccc(-n2c(O)c(/C=N/NS(=O)(=O)c3ccc(C)c([N+](=O)[O-])c3)c3ccccc3c2=O)cc1OC,5.5%,-10.0%,-3.8%,-7.8%,-16.3%
CCOC(=O)c1nn(-c2ccc(OC)cc2)c(=O)c2c(NC(=O)Cc3ccccc3)scc12,-1.4%,.,.,.,.
N#Cc1cccc(OC2=NS(=O)(=O)c3ccccc32)c1,2.1%,.,.,.,.
C=C(CCC12O[C@H](C(=O)O)[C@@](O)(C(=O)O)[C@](C(=O)O)(O1)[C@H](OC(=O)/C=C/[C@@H](C)C[C@@H](C)CC)[C@H]2O)[C@@H](OC(C)=O)[C@H](C)Cc1ccccc1,6.1%,.,i,-6.2%,22.4µM*
Cc1n[nH]c(C)c1Sc1ccccc1N=Cc1cc(Cl)cc([N+](=O)[O-])c1O,2.2%,79.4µM*,-5.7%,0.0%,-0.6%
CNc1cc2c(cc1S(=O)(=O)Nc1ccc(C)c(C)c1)CCC(=O)N2,2.2%,.,.,.,.
CC(=O)Nc1ccc(N/C=C/C(=O)c2ccc(Cl)cc2)cc1,31.6µM*,1.3%,.,21.0%,-13.4%
OC1OC[C@@H](O)[C@H](O)[C@@H]1O (some centres not stated),2.1%,.,.,.,2.8%
O=C(C[N+]12CCCc3cccc(c31)CCC2)c1ccc2ccc3cccc4ccc1c2c34,.,44.7µM*,.,.,.
CCc1cccc(C)c1NC(=O)c1cc(CN2CCCC2)on1,0.6%,-3.4%,.,.,0.8%
S=c1[nH]nc(-c2n[nH]c3c2CCC3)n1/N=C/C=C/c1ccco1,.,-25.9%,12.6µM*,?,-7.2%
C[C@@H]1C/C=C/C=C/C=C/C=C/[C@H](O[C@@H]2O[C@H](C)[C@@H](O)[C@H](N)[C@@H]2O)C[C@@H]2O[C@](O)(C[C@@H](O)C[C@H]3O[C@@H]3/C=C/C(=O)O1)C[C@H](O)[C@H]2C(=O)O,.,.,.,0.1%[21 µM],.
O=C(O)CCc1ccc(-c2cccs2)o1,15.8µM*,-16.2%,-21.2%,?,0.7%
Cc1ccc(/C=C2/Sc3ccc(C(=O)NCc4ccccn4)cc3NC2=O)cc1,31.6µM*,-25.8%,.,5.2%,-11.8%
CC(=O)c1ccccc1NS(=O)(=O)c1cccc2nsnc12,.,-10.2%,.,5.32µM*,-14.2%
O=c1c2nc(Br)n([C@@H]3O[C@@H]4CO[P@@](O)(=S)O[C@H]4[C@H]3O)c2nc2[nH]c(-c3ccccc3)cn12,22.4µM*,.,-1.4%,12.6µM*,-6.2%
O=c1ccc(=O)n(-c2ccccc2)[nH]1,5.6%,6.1%,-1.3%,1.0%,0.0%
Cc1cccc(NC(=O)CN2CCN(C(=O)c3cccc(-n4cnnn4)c3)CC2)c1C,1.1%,4.7%,.,15.2%,.
Cc1ccc(S(=O)(=O)/N=C2\C=C(Nc3ccc(O)cc3)C(=O)c3ccccc32)cc1,11.3%,?,.,-28.4%,.
SMILES,TDP1 inh,FEN1 inhibitor,RECQ1 helicase,APEX1 inh,BLM helicase inh
C=CC1=C(C)C2=CC3=NC(=C(CC(=O)[O-])C4=NC(=C(C)C4=C([O-])[O-])C=c4[n-]c(c(C)c4CC)=CC1=N2)C(CCC(=O)[O-])C3C.[Cu+2].[Na+].[Na+].[Na+] (configuration not stated),.,.,.,0.398µM*,.
OC[C@@H]1[C@@H](c2ccccc2)C(c2cccc(Cl)c2)=NN1c1ccccc1,25.1µM*,-17.5%,31.6µM*,-13.2%,-11.0%[75.6 µM]
COCc1cc(C)n(CC(=O)N/N=C/c2ccc(-c3ccc(Cl)c(C(=O)O)c3)o2)c(=O)c1C#N,.,4.6%,-8.2%,-3.2%,4.0%
CC(C)(C)c1ccc(S(=O)(=O)/N=C2\C=C(NS(=O)(=O)c3ccccc3)C(=O)c3ccccc32)cc1,10.9%,?,.,15.8%,-17.7%
O=C(NCc1cccnc1)c1ccc(NS(=O)(=O)c2ccccc2)cc1,3.55µM*,-5.4%,.,19.9%,-4.9%
CN1C(=O)S/C(=C/c2ccc(OCc3cccc(C(=O)O)c3)cc2)C1=O,.,10.0%,.,-38.5%,2.1%
Cc1ccc(N(C(=O)COc2ccccc2C)S(=O)(=O)c2ccc(Cl)cc2)cc1,2.9%[2.28 µM],-5.0%,.,.,-7.7%
C1=Cc2ccccc2/C1=C\c1cc[cH-]c1.[Fe+2].c1cc[cH-]c1,.,12.6µM*,.,.,.
COc1cccc(NC(=O)CN2C(=O)NC(C)(c3ccc(C)cc3)C2=O)c1 (configuration not stated),39.8µM*,-13.3%,.,31.5%,3.3%
Cc1ccc(S(=O)(=O)/N=C2\C=C(NS(=O)(=O)c3ccccc3)C(=O)c3ccccc32)c(C)c1,.,-2.0%,.,.,.
c1coc(-c2nc3ccccc3nc2-c2ccco2)c1,.,-28.1%,?,-11.7%,15.8µM*
O=C(NNC(=O)c1ccccc1Br)c1ccc2nc[nH]c2c1,11.2µM*,-24.8%,.,?,-20.4%
C[n+]1ccc(/C=C/c2cc[n+](C)c3ccccc23)c2ccccc21,.,10µM*,.,.,.
COc1ccc(OC)c2nc3c(C(=O)NCCN(C)C)cccc3nc12,.,14.1µM*,.,.,.
COc1ccc(-c2cc3ccc(O)cc3oc2=O)cc1OC,79.4µM*,-9.3%,.,-23.5%,-15.2%
CC(C)C(=O)OCC(=O)[C@@]12OC(C3CCCCC3)O[C@@H]1CC1C3CCC4=CC(=O)C=C[C@]4(C)C3[C@@H](O)C[C@@]12C (some centres not stated),.,.,.,.,-9.5%
Cc1ccc(NS(=O)(=O)c2ccc(F)cc2)cc1C,1.0%,.,.,.,.
COc1cccc(NC(=O)CSc2nnc(NC(=O)NC3CCCCC3)s2)c1,7.8%,-16.0%,.,.,-3.5%
CC(=O)N(O)c1ccc(/C=C2\C=Cc3ccccc32)cc1,.,-19.3%,.,.,.
N#Cc1cccc(NC(=O)c2cc3c(s2)-c2ccc(Cl)cc2SC3)c1,-5.1%,-0.5%,.,.,-14.2%
Oc1ccc(N=Nc2c(O)ccc3ccccc23)cc1,10.3%,-20.5%,35.5µM*,-12.1%,-21.9%
COc1ccc(-c2c(-c3ccc(OCC(=O)NN)cc3O)n[nH]c2C)cc1OC,.,1.3%,.,-0.1%,-1.8%
Cn1nnnc1Sc1ncnc2scc(-c3ccccc3C(F)(F)F)c12,8.91µM*,-12.6%,.,27.8%,.
COc1ccc(C(=O)Nc2cccnc2Cl)cc1OC,.,-5.3%,.,7.4%,-1.7%
O=C(O)C1CCCCC1C(=O)Nc1cccc(Br)c1 (configuration not stated),2.82µM*,-5.8%,.,0.474µM*,.
C/C(=N\O)c1ccc2c(c1)CC(C)O2 (configuration not stated),0.0%,1.7%,i,-1.7%,-0.7%
CC1=C(C)C(=O)C(N2CCOCC2)=CC1=O,-0.6%,0.2%,-5.0%,1.7%,-4.3%
